Measurements: PubChem BioAssay (EPA / NIEHS)
Inconclusive results are not listed. The source made the active and inactive calls. How the source made its calls, unless noted: active means hit-call score of the fitted dose curve at least 0.9, where 1 is the maximum; inactive means score below 0.9.

What was measured:
[1] = ACEA_ER_80hr: ACEA Biosciences xCELLigence Real-Time Cell Analysis on Estrogen Receptor Agonism for Proliferation (AID 2282667; active means hit-call score of the fitted dose curve at least 0.9, where 1 is the maximum); settings: T47D proliferation, impedance (xCELLigence), 80 h
Outline: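 Impedance readout (RT-CES) of T47D proliferation at 80 h post-dose; gain of signal vs DMSO baseline. Compounds: 8 conc, 1:4 serial, top 100 uM final, ≤0.5% DMSO; biological duplicate.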

[2] = ATG_CRE_CIS: Attagene CIS-FACTORIAL HepG2 Assay for human cAMP Responsive Element (CRE) binding protein 3 (AID 2282926); settings: HepG2 CRE cis-reporter, Attagene multiplexed mRNA; actives raise or lower the signal
Outline: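 Readout: fluorescently labelled reporter transcripts resolved by capillary electrophoresis after RT-PCR, taken 24 h post-dosing in transfected HepG2. Endogenous transcription factor activity drives each cis-element reporter; gain or loss of signal fitted relative to DMSO control.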

[3] = target: CCAAT/enhancer-binding protein beta (Homo sapiens) (UniProt P17676); assay: ATG_C_EBP_CIS: Attagene CIS-FACTORIAL HepG2 Assay for human CCAAT/Enhancer Binding Protein (C/EBP) beta (AID 2282927); settings: HepG2 Attagene cis-factorial transcription factor reporter; actives raise or lower the signal
Sequence of CCAAT/enhancer-binding protein beta (Homo sapiens) (P17676 whole entry, looked up): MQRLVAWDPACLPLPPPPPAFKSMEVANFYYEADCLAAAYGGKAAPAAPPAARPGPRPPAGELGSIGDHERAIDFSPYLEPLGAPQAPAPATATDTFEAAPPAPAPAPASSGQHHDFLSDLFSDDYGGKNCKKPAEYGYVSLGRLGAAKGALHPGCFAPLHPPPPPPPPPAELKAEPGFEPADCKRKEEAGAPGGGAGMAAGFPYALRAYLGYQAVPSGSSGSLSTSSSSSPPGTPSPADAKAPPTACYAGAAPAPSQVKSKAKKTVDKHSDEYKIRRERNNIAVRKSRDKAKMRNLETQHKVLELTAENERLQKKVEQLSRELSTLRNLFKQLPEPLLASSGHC
Outline: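 HepG2, transient MRTU transfection, 24 h treatment. RT-PCR plus CE fluorescence; DMSO negative control, bidirectional fit.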

[4] = ATG_CMV_CIS: Attagene CIS-FACTORIAL HepG2 Assay for human CMV (Internal Marker) (AID 2282928); settings: HepG2 CMV promoter reporter, transcription factor profiling; actives raise or lower the signal;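 further: endpoint acts as a background internal control marker rather than a target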
Outline: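 24 h chemical treatment, HepG2 with transient multi-reporter transfection; RNA → oligo(dT) RT → PCR → 6-FAM extension → HpaI digest → CE fluorescence. Bidirectional fit, DMSO negative control.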

[5] = ATG_DR4_LXR_CIS: Attagene CIS-FACTORIAL HepG2 Assay for human Liver X Receptor (LXR), DR4 submotif (AID 2282929); settings: HepG2 Attagene DR4 cis-reporter, mRNA transcription; actives raise or lower the signal
Outline: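 After transient transfection with multiplexed cis-promoter reporter units, HepG2 cells received test chemicals for 24 h. Reporter mRNA induction, detected by fluorescence after RT-PCR and capillary electrophoresis, was scored relative to DMSO.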

[6] = ATG_AP_1_CIS: Attagene CIS-FACTORIAL HepG2 Assay for human Activator Protein 1 (AP-1) (AID 2282931); settings: HepG2 Attagene cis-factorial AP-1 reporter mRNA; actives raise or lower the signal
Outline: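 After 24 h incubation with test chemical, RNA from transfected HepG2 cells was reverse-transcribed, amplified, fluorescently labelled and digested before capillary electrophoresis. Reporters were driven by cis-regulatory promoters; activity fitted bidirectionally versus DMSO.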

[7] = ATG_AP_2_CIS: Attagene CIS-FACTORIAL HepG2 Assay for human Activator Protein 2 (AP-2) (AID 2282932); settings: HepG2 AP-2 cis-reporter, Attagene transcription factor profiling; actives raise or lower the signal
Outline: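 Liver-derived HepG2 line, cis-reporter system measuring endogenous factors; 24 h dosing; reporter mRNA detected by fluorescent RT-PCR and capillary electrophoresis.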

[8] = ATG_BRE_CIS: Attagene CIS-FACTORIAL HepG2 Assay for human Bone Morphogenetic Protein (BMP) Response Element (BRE) (AID 2282933); settings: HepG2 BMP response element reporter, Attagene transcription factor profiling; actives raise or lower the signal
Outline: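 A HepG2 multiplex reporter system measured inducible reporter mRNA 24 h post-dosing. Detection: RT-PCR, 6-FAM primer extension, HpaI digestion, capillary electrophoresis. Activity fitted bidirectionally relative to DMSO.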

[9] = target: Retinoic acid receptor alpha (Homo sapiens) (UniProt P10276); assay: ATG_DR5_RAR_CIS: Attagene CIS-FACTORIAL HepG2 Assay for human Retinoic Acid Receptor Alpha (RARE), DR5 submotif (AID 2282934); settings: HepG2 Attagene cis-factorial RARE DR5 reporter, mRNA; actives raise or lower the signal;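 on AC50: reporter responds to endogenous RAR alpha beta and gamma in HepG2 not RARA alone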
Sequence of Retinoic acid receptor alpha (Homo sapiens) (P10276 whole entry, looked up): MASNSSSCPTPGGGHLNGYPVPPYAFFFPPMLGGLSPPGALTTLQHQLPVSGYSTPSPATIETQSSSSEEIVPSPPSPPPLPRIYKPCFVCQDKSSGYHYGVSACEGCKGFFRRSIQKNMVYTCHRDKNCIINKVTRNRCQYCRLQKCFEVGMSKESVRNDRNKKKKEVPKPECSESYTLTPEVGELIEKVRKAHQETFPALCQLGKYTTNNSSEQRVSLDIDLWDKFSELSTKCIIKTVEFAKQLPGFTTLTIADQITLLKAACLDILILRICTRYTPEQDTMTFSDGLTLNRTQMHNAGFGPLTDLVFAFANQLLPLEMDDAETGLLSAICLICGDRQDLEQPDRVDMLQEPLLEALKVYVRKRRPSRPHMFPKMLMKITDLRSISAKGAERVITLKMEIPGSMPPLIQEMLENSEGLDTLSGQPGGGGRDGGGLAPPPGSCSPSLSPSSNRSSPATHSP
Outline: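 After 24 h of chemical exposure, transiently transfected HepG2 cells were lysed for total RNA; the DR5-regulated reporter transcript was quantified via RT-PCR and capillary electrophoresis, with activity fitted bidirectionally against DMSO.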

[10] = target: Transcription factor E2F1 (Homo sapiens) (UniProt Q01094); assay: ATG_E2F_CIS: Attagene CIS-FACTORIAL HepG2 Assay for human E2F Transcription Factor 1 (AID 2282935); settings: HepG2 Attagene cis-reporter, E2F reporter RNA transcripts; actives raise or lower the signal
Sequence of Transcription factor E2F1 (Homo sapiens) (Q01094 whole entry, looked up): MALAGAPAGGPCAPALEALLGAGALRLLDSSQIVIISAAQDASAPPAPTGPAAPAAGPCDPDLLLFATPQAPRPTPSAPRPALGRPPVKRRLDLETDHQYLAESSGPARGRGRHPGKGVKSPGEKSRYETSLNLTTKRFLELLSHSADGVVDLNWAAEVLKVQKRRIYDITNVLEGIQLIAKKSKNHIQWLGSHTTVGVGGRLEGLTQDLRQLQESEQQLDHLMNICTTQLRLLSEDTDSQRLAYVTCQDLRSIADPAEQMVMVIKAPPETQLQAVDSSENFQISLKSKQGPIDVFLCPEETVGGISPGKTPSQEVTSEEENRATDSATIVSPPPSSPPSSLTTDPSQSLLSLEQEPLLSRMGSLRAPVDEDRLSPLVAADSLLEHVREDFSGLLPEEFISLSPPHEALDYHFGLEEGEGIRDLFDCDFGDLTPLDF
Outline: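 Liver-derived HepG2 cells expressing transfected promoter-driven reporter units received test chemical for 24 hours. Signal gains or losses were fitted bidirectionally against DMSO.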

[11] = ATG_M_61_CIS: Attagene CIS-FACTORIAL HepG2 Assay for M61 Transcription Factor (Internal Marker) (AID 2282937); settings: HepG2 Attagene CIS-FACTORIAL M61 internal marker reporter; actives raise or lower the signal
Outline: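 Using transiently transfected HepG2 liver cells, reporter transcript levels were assessed 24 h post-dosing by RT-PCR and capillary electrophoresis. Changes in either direction were fitted relative to DMSO controls.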

[12] = ATG_EGR_CIS: Attagene CIS-FACTORIAL HepG2 Assay for human Early Growth Response 1 (EGR1) (AID 2282938); settings: HepG2 Attagene CIS-FACTORIAL EGR reporter mRNA; actives raise or lower the signal
Outline: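 Fluorescent capillary-electrophoresis signal of reporter cDNA fragments serves as read-out. HepG2 cells bear transiently transfected cis-promoter reporter units and are exposed 24 h; gain- or loss-of-signal is fitted against DMSO.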

[13] = ATG_ERE_CIS: Attagene CIS-FACTORIAL HepG2 Assay for Estrogen Response Element (ERE) (AID 2282940); settings: HepG2 ERE cis-reporter, Attagene RNA transcript; actives raise or lower the signal
Outline: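 Human liver cells (HepG2) bearing transiently transfected, promoter-regulated reporter units were exposed 24 h. Reporter mRNA induction was detected by capillary electrophoresis of labelled RT-PCR products and fitted bidirectionally to DMSO.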

[14] = ATG_Ets_CIS: Attagene CIS-FACTORIAL HepG2 Assay for human Erythroblast Transformation Specific (ETS) (AID 2282941); settings: HepG2 ETS cis-reporter transcription, actives raise or lower the signal
Outline: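 Cis-regulated reporter mRNA induction in HepG2 (transient transfection), 24 h exposure, RT-PCR plus capillary electrophoresis detection; DMSO serves as negative control and baseline.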

[15] = target: Hepatocyte nuclear factor 3-beta (Homo sapiens) (UniProt Q9Y261); assay: ATG_FoxA2_CIS: Attagene CIS-FACTORIAL HepG2 Assay for human Forkhead box A2 (FOXA2) (AID 2282942); settings: HepG2 cis-reporter transcription factor activity, 24 h; actives raise or lower the signal
Sequence of Hepatocyte nuclear factor 3-beta (Homo sapiens) (Q9Y261 whole entry, looked up, the tested form may be a part): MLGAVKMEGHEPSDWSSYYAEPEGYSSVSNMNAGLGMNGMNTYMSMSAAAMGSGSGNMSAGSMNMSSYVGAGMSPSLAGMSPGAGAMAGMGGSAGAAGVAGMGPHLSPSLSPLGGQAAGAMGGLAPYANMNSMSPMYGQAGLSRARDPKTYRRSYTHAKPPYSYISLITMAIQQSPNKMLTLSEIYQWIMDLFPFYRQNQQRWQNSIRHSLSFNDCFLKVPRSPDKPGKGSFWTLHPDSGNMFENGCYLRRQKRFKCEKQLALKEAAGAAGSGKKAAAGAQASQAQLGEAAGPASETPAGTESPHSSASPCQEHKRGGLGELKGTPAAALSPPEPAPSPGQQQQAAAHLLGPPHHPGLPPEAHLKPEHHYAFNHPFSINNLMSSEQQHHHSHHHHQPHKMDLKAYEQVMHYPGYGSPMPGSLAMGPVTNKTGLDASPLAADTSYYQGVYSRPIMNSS
Outline: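 Fluorescence signal of reporter cDNA fragments, separated by capillary electrophoresis, reflects endogenous transcription factor activity in transfected HepG2 after 24 h. Both increases and decreases fitted against DMSO.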

[16] = ATG_FoxO_CIS: Attagene CIS-FACTORIAL HepG2 Assay for human Forkhead box O (FoxO) (AID 2282943); settings: HepG2 Attagene cis-reporter, FoxO element, mRNA; actives raise or lower the signal
Outline: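 Transfected HepG2 reporter cells exposed to test chemical for 24 h; reporter RNA measured by reverse transcription, PCR and fluorescent capillary electrophoresis; curves fitted for increases and decreases against DMSO.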

[17] = ATG_GATA_CIS: Attagene CIS-FACTORIAL HepG2 Assay for human GATA Binding Protein (AID 2282944); settings: HepG2 GATA cis-element reporter, Attagene multiplex mRNA; actives raise or lower the signal
Outline: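 Transfected cis-reporter HepG2 cells were treated with chemicals for 24 hours. Total RNA was then converted to cDNA, amplified with reporter-specific primers and analysed by fluorescent capillary electrophoresis, using DMSO-treated wells as baseline.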

[18] = target: Aryl hydrocarbon receptor (Homo sapiens) (UniProt P35869); assay: ATG_Ahr_CIS: Attagene CIS-FACTORIAL HepG2 Assay for human Aryl Hydrocarbon Receptor (Ahr) (AID 2282930); settings: HepG2 AhR cis-factorial reporter transcription; actives raise or lower the signal
Sequence of Aryl hydrocarbon receptor (Homo sapiens) (P35869 whole entry, looked up): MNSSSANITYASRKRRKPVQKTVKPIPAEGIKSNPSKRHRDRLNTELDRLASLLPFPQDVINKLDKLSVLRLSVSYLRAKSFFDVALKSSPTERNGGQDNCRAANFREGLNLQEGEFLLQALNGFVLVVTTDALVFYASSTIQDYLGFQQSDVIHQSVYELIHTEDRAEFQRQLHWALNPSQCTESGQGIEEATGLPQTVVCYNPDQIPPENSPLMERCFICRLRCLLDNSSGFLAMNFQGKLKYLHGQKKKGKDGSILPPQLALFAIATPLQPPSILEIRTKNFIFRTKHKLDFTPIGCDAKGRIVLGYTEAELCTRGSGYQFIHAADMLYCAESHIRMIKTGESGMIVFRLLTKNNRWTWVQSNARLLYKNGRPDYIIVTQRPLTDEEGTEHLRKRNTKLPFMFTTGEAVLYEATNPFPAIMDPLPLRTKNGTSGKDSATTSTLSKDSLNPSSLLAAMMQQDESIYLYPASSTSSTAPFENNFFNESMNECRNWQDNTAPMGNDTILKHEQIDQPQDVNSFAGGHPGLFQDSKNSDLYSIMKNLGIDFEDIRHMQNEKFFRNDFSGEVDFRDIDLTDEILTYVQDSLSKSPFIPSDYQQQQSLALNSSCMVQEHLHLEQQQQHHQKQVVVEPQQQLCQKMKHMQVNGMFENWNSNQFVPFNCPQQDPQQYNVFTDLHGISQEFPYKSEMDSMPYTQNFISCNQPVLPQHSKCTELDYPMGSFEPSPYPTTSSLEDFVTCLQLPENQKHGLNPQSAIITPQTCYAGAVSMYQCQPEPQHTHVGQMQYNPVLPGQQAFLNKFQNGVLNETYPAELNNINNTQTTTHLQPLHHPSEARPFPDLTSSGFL
Outline: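 Endogenous factor activity is tracked through cis-promoter reporter units transfected into HepG2 cells. Transcript levels at 24 h are read by fluorescent RT-PCR and capillary electrophoresis, with activity in either direction scored relative to DMSO.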

[19] = ATG_E_Box_CIS: Attagene CIS-FACTORIAL HepG2 Assay for human Enhancer Box (E-box) (AID 2282936); settings: HepG2 E-box cis-reporter transcription, actives raise or lower the signal
Outline: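 In this cell-based setup, HepG2 cells bearing transfected promoter-driven reporter units were exposed to chemicals for 24 h; reporter transcripts were amplified, 6-FAM-labelled, cut with HpaI and sized by capillary electrophoresis.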

[20] = ATG_M_19_CIS: Attagene CIS-FACTORIAL HepG2 Assay for M19 Transcription Factor (Internal Marker) (AID 2282939); settings: HepG2 Attagene CIS-FACTORIAL M19 internal marker reporter; actives raise or lower the signal
Outline: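 Chemical-treated HepG2 (24 h) with MRTU constructs; reporter transcripts detected by fluorescent RT-PCR fragment analysis on capillary electrophoresis. Internal background marker, DMSO as baseline.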

Measured: AC50

Oc1c(Cl)cc(Cl)c(Cl)c1Cl
inactive: [2] | [3] | [4] | [5] | [6] | [7] | [9] | [10] | [11] | [13] | [14] | [15] | [16] | [17]
active: [1] 10.5 µM | [8] 100 µM | [12] 100 µM

C=CC(C)(O)CC/C=C(\C)CC (stereo not drawn)
inactive: [1] | [2] | [3] | [4] | [18] | [6] | [7] | [8] | [9] | [10] | [19] | [11] | [12] | [20] | [13] | [14] | [15] | [16] | [17]

CCOC(=O)c1ccccc1C
inactive: [1] | [2] | [3] | [4] | [18] | [6] | [7] | [8] | [9] | [10] | [19] | [11] | [12] | [13] | [14] | [15] | [16] | [17]

Cc1ccc2c(c1)CCCN2
inactive: [1] | [2] | [3] | [4] | [5] | [6] | [8] | [9] | [10] | [19] | [11] | [20] | [13] | [14] | [16] | [17]

CC(=O)CCC1=C(C)CCCC1(C)C
inactive: [1] | [2] | [3] | [4] | [5] | [6] | [7] | [8] | [9] | [10] | [11] | [12] | [20] | [14] | [15] | [16] | [17]
active: [13] 29.8 µM

Cc1noc(NS(=O)(=O)c2ccc(N)cc2)c1C
inactive: [1] | [2] | [3] | [4] | [5] | [18] | [6] | [9] | [10] | [19] | [11] | [20] | [13] | [14] | [15] | [16] | [17]

O=C(Cl)c1ccc(C(=O)Cl)cc1
inactive: [1] | [2] | [3] | [4] | [18] | [6] | [7] | [8] | [9] | [10] | [11] | [12] | [20] | [13] | [14] | [15] | [16] | [17]

CC1=CC=C(C(C)C)CC1
inactive: [1] | [2] | [3] | [4] | [18] | [6] | [7] | [8] | [10] | [19] | [11] | [12] | [20] | [14] | [15] | [16] | [17]

CC(C)=CCl
inactive: [1] | [2] | [3] | [4] | [18] | [6] | [7] | [8] | [9] | [19] | [11] | [12] | [20] | [14] | [15] | [16] | [17]

O=C(O)CC(C(=O)O)S(=O)(=O)O (stereo not drawn)
inactive: [1] | [2] | [3] | [4] | [5] | [6] | [7] | [8] | [9] | [10] | [19] | [11] | [12] | [13] | [14] | [15] | [16]

CCCCCCCO
active: [13] 30 µM
inactive: [1] | [2] | [3] | [4] | [18] | [6] | [7] | [8] | [9] | [10] | [19] | [11] | [12] | [20] | [14] | [16] | [17]

Cc1ccc([N+](=O)[O-])cc1N
inactive: [1] | [2] | [3] | [4] | [6] | [7] | [8] | [9] | [19] | [11] | [14] | [15] | [16] | [17]
active: [18] 1.51 µM

O=C(Nc1ccccc1)c1cc(Cl)ccc1O
inactive: [1] | [4] | [5] | [7] | [10] | [19] | [11] | [13] | [15] | [17]
active: [2] 3.19 µM | [3] 3.35 µM | [6] 2.84 µM | [8] 3.15 µM | [9] 4.11 µM | [12] 6.36 µM | [14] 19.8 µM | [16] 100 µM

CCCCOC(=O)CCC(C)=O
inactive: [1] | [2] | [3] | [4] | [5] | [6] | [7] | [8] | [9] | [10] | [19] | [11] | [20] | [13] | [14] | [15] | [16]

O=C1CCCCCCCCCCCN1
active: [1] 53.3 µM
inactive: [2] | [3] | [4] | [5] | [6] | [7] | [8] | [9] | [10] | [11] | [12] | [20] | [14] | [15] | [16] | [17]

Cc1cc(C)n(CO)n1
inactive: [1] | [2] | [3] | [4] | [5] | [6] | [7] | [8] | [9] | [10] | [19] | [11] | [12] | [20] | [13] | [14] | [15] | [16] | [17]
